Laboratory results taken from PubChem BioAssay (NCI).
The panel holds about 83,000 compounds, 20% with a hit somewhere; the sample as a whole holds those more often.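 Method: cells in 96-well plates; compound added at one concentration; 48 h incubation; percent growth measured; values under 10 scored active.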 A number with no mark means an inactive call. Active and inactive are the calls of the source.

Legend:
Test in all cases: NCI-60 one-dose screen, 48 h (100 = growth as untreated, 0 = no growth, -100 = all killed)
[1] = test system: HT29 colon; conditions: 10 µM unless noted
[2] = test system: SNB-75 CNS; conditions: 10 µM unless noted
[3] = test system: SNB-19 CNS; conditions: 10 µM unless noted
[4] = test system: U251 CNS; conditions: 10 µM unless noted
[5] = test system: PC-3 prostate; conditions: 10 µM unless noted
[6] = test system: SK-MEL-5 melanoma; conditions: 10 µM unless noted
[7] = test system: UACC-62 melanoma; conditions: 10 µM unless noted
[8] = test system: SK-MEL-28 melanoma; conditions: 10 µM
[9] = test system: SK-MEL-2 melanoma; conditions: 10 µM unless noted
[10] = test system: EKVX NSCLC; conditions: 10 µM unless noted
[11] = test system: SN12C renal; conditions: 10 µM unless noted
[12] = test system: UO-31 renal; conditions: 10 µM unless noted
[13] = test system: TK-10 renal; conditions: 10 µM unless noted
[14] = test system: ACHN renal; conditions: 10 µM unless noted
[15] = test system: CAKI-1 renal; conditions: 10 µM unless noted
[16] = test system: A498 renal; conditions: 10 µM unless noted
[17] = test system: CCRF-CEM leukemia; conditions: 10 µM unless noted
[18] = test system: MOLT-4 leukemia; conditions: 10 µM unless noted
[19] = test system: SR leukemia; conditions: 10 µM unless noted
[20] = test system: LOX IMVI melanoma; conditions: 10 µM unless noted

SMILES	growth [1]	growth [2]	growth [3]	growth [4]	growth [5]	growth [6]	growth [7]	growth [8]	growth [9]	growth [10]	growth [11]	growth [12]	growth [13]	growth [14]	growth [15]	growth [16]	growth [17]	growth [18]	growth [19]	growth [20] [%]
COc1c(B(O)O)cccc1-c1nc2ccc3[nH]ncc3c2c2c1C1CCC2C1 (stereo not drawn)	71.9%	2.23% (active)	74%	66.4%	76.9%	75.7%	70.3%	104%	80.8%	101%	59.8%	29.3%	44.2%	63.2%	1.43% (active)	87.2%	20.5%	52.8%		
C#CCn1cc(C=C2C(=O)N(C)C(=O)N(C)C2=O)c2cc(Cl)ccc21	118%	91.6%	105%	113%	103%	99.5%	94%	113%	95.5%	98.1%	101%	80.1%	106%	99.4%	91.7%	70%	105%	105%		
O=C1/C(=C/c2ccc(O)cc2)COc2ccc(O)c(O)c21	44.6%	29.6%	46.9%	9.17% (active)	41.9%	44.1%	24.3%	52.7%	85.2%	71.5%	-4.74% (active)	-88.5% (active)	54.1%	-16.2% (active)	6.4% (active)	98.4%	9.61% (active)	4.43% (active)	12.7%	
C1CCN(c2nc(N3CCCCC3)nc(N3CCOCC3)n2)CC1	88.2%	81%	96.1%	101%	104%	101%	93%			85.4%	96.5%	99.5%	92.1%	116%	85.6%	109%	92.6%	81.5%	89.4%	98.7
CCOC(=O)c1cc2c(n1Cc1ccccc1OC)-c1oncc1CCC2	10.1%	-2.26% (active)	59.6%	36.7%	30.8%	6.57% (active)	26.5%		27.5%		53.3%	45.2%	59.4%	53.4%	35.8%	-2.62% (active)	8.18% (active)	28.4%	4.65% (active)	45.5
Cc1ccc(Cn2c(N3CCC(C(=O)NCc4cccs4)CC3)nc3ccccc32)cc1	48.6%	77.5%	112%	73.9%	39.8%	92%	101%	98.1%	101%		87.9%	65%	95.7%	98.5%	89.1%	62.4%	8.48% (active)	21.6%	-37% (active)	
COc1ccc2occ(C3=C(c4c[nH]c5ccccc45)C(=O)NC3=O)c2c1	17.2%	16.6%	51.1%	43.6%	62.7%	47.4%	37.9%	58.6%	43.7%	49.4%	38.4%	40.4%	81.5%	70.2%	36.6%		51.9%	30.2%	29.4%	
COC(=O)[C@H](NC(=O)C1(C)CCC[C@]2(C)[C@H]3C[C@H]4C(C(C)C)=C[C@]3(CC[C@@H]12)[C@@H]1C(=O)CCC(=O)[C@@H]14)C(C)C (stereo partly drawn)	109%	83.7%	92.9%	99.1%	90.8%	101%	84.4%	99.7%	116%	94.9%	99.8%	90.7%	127%	100%	88.4%	110%	104%	102%	89.7%	
NS(=O)(=O)c1ccc(CCN=C=S)cc1	14.7%	29.1%	73.5%	27.6%	47%	74.7%	68.5%	55%	63%	99.9%	28.6%	-41.9% (active)	-4.75% (active)	-70.7% (active)	21.8%	79.8%	10.4%	16.3%	9.82% (active)	
COc1ccc(C2C3=C(COC3=O)N(CCO)c3cc4c(cc32)CCC4)cc1OC (stereo not drawn)	-3.07% (active)	-28% (active)	27.8%	20%	23.4%	28%	36.7%			23.3%	38.8%	42%	14.1%	47.6%	8.75% (active)	29%	18.6%	24%	25%	44
O=C(Nc1ccc(N2CCNCC2)cc1)c1[nH]ncc1Nc1cc(Oc2ccccc2)ncn1	-59.7% (active)	49.1%	45.9%	24.4%	-60.3% (active)	22.8%	-5.09% (active)	46.9%	72.3%	32.5%	2.47% (active)	-13.1% (active)	49.5%	-99.1% (active)	18.4%	40.6%	-27.5% (active)	-16% (active)	1.43% (active)	
COc1ccccc1N1CCN(C(CNS(=O)(=O)c2ccc(Cl)cc2)c2cccnc2)CC1 (stereo not drawn)	45.3%	91.4%	107%	61.7%	48.9%	90.2%	100%	85.2%	120%		90.8%	111%	111%	103%	104%	56.7%	55.5%	46.7%	49.5%	
COc1cccc2c1C=C1CCCCC3=Cc4c(OC)cccc4OC13O2	16.3%	-18.1% (active)	51.3%	30.9%	33.7%	50.3%	24.2%	53.6%	48.6%	60.5%	49.5%	44.5%	74.7%	38.7%	47.8%	35.9%	27.9%	29.1%	28.6%	
COc1cc2nc(-c3cccc4cccnc34)nc(NC3CCN(Cc4ccccc4)CC3)c2cc1OC	-87.2% (active)	-87.8% (active)	-78.2% (active)	-78.4% (active)	-84.4% (active)	-96.8% (active)	-82.3% (active)	-76.9% (active)	-77.8% (active)	-66.2% (active)	-82.4% (active)	-83% (active)	-88.7% (active)	-94.5% (active)	-88.3% (active)	-72.2% (active)	-30.1% (active)	-32.4% (active)	-7.18% (active)	
O=C1Nc2ccccc2/C1=C/c1cccs1	110%	103%	83.2%	83.2%	92.3%	85.9%	85.9%	102%	110%	73.2%	89.9%	62.2%	134%	86.7%	90.4%	106%	97.2%	102%	121%	
O=NN(C(=O)NC1CCC(C(=O)O)CC1)C1CCC(C(=O)O)CC1 (stereo not drawn)	108%	84.1%	100%	104%	98.6%	104%	108%	106%	122%		103%	92.8%	110%	100%	90.2%	103%	91.9%	102%	95%	
CCN(CC)c1cc(C)c2cc(NC(=O)c3cccc(OC)c3)ccc2n1	67.8%	81.6%	84.3%	55%	39.5%	57.3%	81%	85.2%	98.6%		79.1%	81.6%	114%	91.2%	73.2%	29.2%	24.8%	32.7%	43.5%	
